# In ChEMBL document CHEMBL1961873, “Compounds: GSK PKIS; Assays: Nanosyn kinase panel” (2012):
# Molecular target: T1, Inhibitor of nuclear factor kappa-B kinase subunit epsilon (Homo sapiens) (UniProt Q14164)
# T1 sequence (whole entry): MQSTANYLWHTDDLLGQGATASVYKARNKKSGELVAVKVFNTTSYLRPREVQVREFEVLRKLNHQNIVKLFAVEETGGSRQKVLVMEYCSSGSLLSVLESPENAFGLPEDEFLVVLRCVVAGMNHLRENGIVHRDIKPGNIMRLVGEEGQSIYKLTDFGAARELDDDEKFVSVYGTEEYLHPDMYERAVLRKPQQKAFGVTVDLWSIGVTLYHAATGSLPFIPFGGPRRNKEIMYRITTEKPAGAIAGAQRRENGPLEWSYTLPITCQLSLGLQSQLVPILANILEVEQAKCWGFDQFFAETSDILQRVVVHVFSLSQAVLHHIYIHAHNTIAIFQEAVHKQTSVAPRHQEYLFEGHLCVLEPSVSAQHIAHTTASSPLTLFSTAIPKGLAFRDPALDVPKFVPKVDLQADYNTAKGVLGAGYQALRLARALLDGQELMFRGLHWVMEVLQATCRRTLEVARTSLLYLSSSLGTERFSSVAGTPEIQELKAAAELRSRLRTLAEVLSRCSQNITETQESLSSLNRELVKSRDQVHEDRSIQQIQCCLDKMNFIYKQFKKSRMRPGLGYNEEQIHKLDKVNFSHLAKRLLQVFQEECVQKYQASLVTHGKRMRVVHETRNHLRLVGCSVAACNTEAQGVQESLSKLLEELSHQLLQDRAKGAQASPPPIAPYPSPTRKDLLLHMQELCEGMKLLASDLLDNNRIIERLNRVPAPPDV
# Details: at 1 µM
# 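Further: reported values are averaged percent inhibition figures against human IKKε.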
row,Structure (SMILES),inhibition
1,CCS(=O)(=O)c1ccc(OC)c(Nc2ncc(-c3cccc(OC)c3)o2)c1,4.13%
2,CCn1c(-c2nonc2N)nc2c(C#CC(C)(C)O)nc(OCCNC)cc21,46.6%
3,CN1CCN(C(=O)c2ccc(NC(=O)Nc3ccc(N(C)c4ccnc(Nc5ccc(CS(C)(=O)=O)cc5)n4)cc3)cc2)CC1,14.2%
4,CC(C)c1ccc(Nc2nccc(-c3cnn4ncccc34)n2)cc1,7.95%
5,N#Cc1cccc(Nc2nccc(-c3cnn4ncccc34)n2)c1,27.9%
6,c1ccc(Cc2nc3ccc(Nc4ncnc5ccccc45)cc3[nH]2)cc1,4.77%
7,Cc1ccc(C(=O)NC2CC2)cc1-c1ccc2[nH]ncc2c1,-3.47%
8,COC(=O)Nc1nc2cc(Oc3ccc(NC(=O)Nc4cccc(Br)c4)cc3)ccc2[nH]1,5.38%
9,NC(=O)c1sc(-n2cnc3ccccc32)cc1OCc1ccccc1Br,6.21%
10,c1ccc(Nc2ncc(-c3ccccc3)o2)cc1,8.49%
11,CCCN1CCCC(c2ccc(Nc3nc(Nc4cc(F)ccc4C(N)=O)c4cc[nH]c4n3)c(OC)c2)C1 (stereo not drawn),8.28%
12,Nc1ccc(C#Cc2cncnc2Nc2ccc(OCc3cccc(F)c3)c(Cl)c2)cc1,4.07%
13,CN(C)C(=O)O[C@H]1CN[C@H](C#Cc2cc3ncnc(Nc4ccc(OCc5cccc(F)c5)c(Cl)c4)c3s2)C1,4.15%
14,O=C1Nc2ccc(-c3cccnc3)cc2C1=Cc1cc(Br)c(O)c(Br)c1,92.1%
15,CS(=O)(=O)Nc1cccc(-c2ccc3c(NC(=O)C4CC4)n[nH]c3c2)c1,2.59%
16,CCS(=O)(=O)c1ccc(OC)c(Nc2nccc(N(C)c3ccc4c(C)n[nH]c4c3)n2)c1,6.37%
17,COc1cccc(-n2ncc3c(N/N=C/c4ccc(S(C)(=O)=O)cc4)ncnc32)c1,8.64%

row,Structure (SMILES),inhibition
1,Cc1ccc2c(-c3ccnc(Nc4cccc(C(F)(F)F)c4)n3)c(-c3ccccc3)nn2n1,6.22%
2,Cc1ccc2c(-c3ccnc(Nc4ccc5c(c4)OCCO5)n3)c(-c3ccc(C(F)(F)F)cc3)nn2n1,-0.03%
3,NS(=O)(=O)c1ccc(-c2cc3ccncc3cc2OCc2ccccc2)cc1,2.21%
4,COc1ccc2ncnc(Nc3ccc(OCc4ccccc4)cc3)c2c1,1.06%
5,CCn1c(-c2nonc2N)nc2ccc(F)cc21,11%
6,N#Cc1c(NC(=O)c2ccccc2F)sc2c1CCCC2,-0.39%
7,COc1cccc(-n2nc(C)c3c(N/N=C(\C)c4ccncc4)ncnc32)c1,1.16%
8,OCc1ccc(-c2nc(-c3ccccn3)c(-c3ccc4c(c3)OCO4)[nH]2)cc1,5.41%
9,CCOc1nccc2c1nc(-c1nonc1N)n2CC,6.4%
10,NS(=O)(=O)c1ccc(N/N=C2\C(=O)Nc3ccc(Cl)cc32)cc1,8.2%
11,Cc1ccc(O)cc1Nc1ccnc2ccc(S(C)(=O)=O)cc12,6.97%
12,COC(=O)c1ccc2c(c1)C(=Cc1cc(Br)c(O)c(Br)c1)C(=O)N2,13.9%
13,[O-][S+]1CCN(Cc2ccc(-c3ccc4ncnc(Nc5ccc(OCc6ccccc6)c(Cl)c5)c4c3)o2)CC1,1.71%
14,COc1cccc(-n2ncc3c(N/N=C/c4ccc(C)cc4)ncnc32)c1,6.9%
15,O=S(=O)(CCOCc1ccc(-c2ccc3ncnc(Nc4ccc(OCc5cccc(F)c5)c(Cl)c4)c3c2)o1)c1ccccc1,0.73%
16,COc1cc(/C=N/Nc2ncnc3c2cnn3C(C)C)ccc1O,1.92%
